# Reference: PubChem BioAssay (NCATS)
# Where “and” joins values, the source holds several entries; their conditions need not be identical. Equal entries are not always repeated. Results filed as inconclusive are left out. Calls of active or inactive are those of the source. Calls come from the whole dose curve; as a rule, active = well fitted curve in the direction sought with a large enough effect; inconclusive = small, poorly fitted or top-dose-only effect, or another doubt; inactive = no such curve, though single readings can be large; an effect the other way counts as inactive or inconclusive.
# Test system: not listed separately
# Test: qHTS Assay for Lipid Storage Modulators (AID 1519)
# Settings: Drosophila S3 cells, BODIPY lipid droplet/cell ratio, laser cytometry; measured here: lipid channel max response; cells loaded with oleic acid
# How it was run: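 Cells seeded at 5,000 per well were treated with compounds over a concentration series and loaded with oleic acid (400 uM, as added). Lipid droplet fluorescence (488 nm excitation, 500-530 nm channel) was read by laser-scanning cytometry and normalized to 20 uM Triacsin C.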
row,Compound,max response
1,CC(N)=NCc1cccc(CN)c1,-15%
2,O=C(O)c1cc(=O)c2ccc(Cl)cc2[nH]1,22.6% and 6.02%
3,NCCCCCCNS(=O)(=O)c1cccc2c(Cl)cccc12,16.8%
4,CCCn1c(=O)c2[nH]c(-c3ccc(OCC(=O)Nc4ccc(C#N)cc4)cc3)nc2n(CCC)c1=O,-10.7%
5,Cn1cnc2c(NC3CCCC3)ncnc21,-21%
6,O=C(OCCN1CCCCC1)c1c[nH]c2ccccc12,-30.4%

# Target: DNA repair nuclease/redox regulator APEX1 (Homo sapiens) (UniProt P27695)
# Sequence (P27695 whole entry, looked up): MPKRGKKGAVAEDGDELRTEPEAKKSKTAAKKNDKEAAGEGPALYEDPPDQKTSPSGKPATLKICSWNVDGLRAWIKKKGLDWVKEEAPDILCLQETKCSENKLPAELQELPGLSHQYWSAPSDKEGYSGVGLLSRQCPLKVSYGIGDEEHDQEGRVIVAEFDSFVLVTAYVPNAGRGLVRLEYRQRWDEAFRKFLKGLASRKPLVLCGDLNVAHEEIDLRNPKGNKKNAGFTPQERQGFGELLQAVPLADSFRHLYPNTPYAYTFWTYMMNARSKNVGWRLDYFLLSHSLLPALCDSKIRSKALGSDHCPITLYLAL
# Test: qHTS Validation Assay for Inhibitors of the Human Apurinic/apyrimidinic Endonuclease 1 (APE1) (AID 1705;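 note: TAMRA fluorescence gain over two minutes as APE1 cuts a quenched THF abasic duplex; % is set by controls: 0 for no effect and ±100 for the full control effect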)
# Settings: purified APE1 endonuclease activity, fluorescence, titration; series mostly up to 57.1 µM; activity change, negative = inhibition: at the top concentration
# How it was run: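 Endonuclease activity of human APE1 is followed as dequenching when the enzyme incises a tetrahydrofuran abasic site in a short duplex labelled 5'-TAMRA/3'-BHQ-2 (50 nM final), after 15 min enzyme–compound preincubation at room temperature.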
row,Compound,"activity change, negative = inhibition"
1,CC(N)=NCc1cccc(CN)c1,5.95% (inactive)
2,O=C(O)c1cc(=O)c2ccc(Cl)cc2[nH]1,0.456% (inactive)
3,NCCCCCCNS(=O)(=O)c1cccc2c(Cl)cccc12,3.19% (inactive)
4,CCCn1c(=O)c2[nH]c(-c3ccc(OCC(=O)Nc4ccc(C#N)cc4)cc3)nc2n(CCC)c1=O,-2.29% (inactive)
5,CN(C)CCCCSC(=N)N,-15.6% (inactive)
6,Cn1cnc2c(NC3CCCC3)ncnc21,-4.44% (inactive)
7,NC(CCC(=O)NCS(=O)(=O)O)C(=O)O (configuration not stated),-2.56% (inactive)
8,O=C(OCCN1CCCCC1)c1c[nH]c2ccccc12,3.2% (inactive)

# Test system: not listed separately
# Test: Counterscreen for APE1 Inhibitors: Fluorescent Dye Displacement Validation Assay (AID 1707);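 note: plate controls were ThO with dsDNA and no compound for no effect and ThO without dsDNA for full effect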
# Settings: fluorescent dye displacement from DNA; series mostly up to 57.1 µM; activity change, negative = inhibition: at the top concentration
# How it was run: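 Assay buffer: Tris-HCl pH7.5 with 50mM NaCl, 2 mM MgCl2, 0.01% Tween-20. Dye 250 nM, duplex 50 nM final. Readout: decrease in ThO endpoint fluorescence, 480 nm excitation, 540 nm emission.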
row,Compound,"activity change, negative = inhibition"
1,CC(N)=NCc1cccc(CN)c1,1.62% (inactive)
2,O=C(O)c1cc(=O)c2ccc(Cl)cc2[nH]1,-3.33% (inactive)
3,NCCCCCCNS(=O)(=O)c1cccc2c(Cl)cccc12,-0.546% (inactive)
4,CCCn1c(=O)c2[nH]c(-c3ccc(OCC(=O)Nc4ccc(C#N)cc4)cc3)nc2n(CCC)c1=O,57% (inactive)
5,CN(C)CCCCSC(=N)N,0.249% (inactive)
6,Cn1cnc2c(NC3CCCC3)ncnc21,-0.428% (inactive)
7,NC(CCC(=O)NCS(=O)(=O)O)C(=O)O (configuration not stated),-0.439% (inactive)
8,O=C(OCCN1CCCCC1)c1c[nH]c2ccccc12,0.879% (inactive)

# Target: Endonuclease 4 (Escherichia coli (strain K12)) (UniProt P0A6C1)
# Test: Counterscreen for APE1 Inhibitors: qHTS Validation Assay for Inhibitors of Endonuclease IV (AID 1708); note: % is set by controls: 0 for no effect and ±100 for the full control effect
# Settings: E. coli endonuclease IV, DNA cleavage fluorescence; series mostly up to 57.1 µM; activity change, negative = inhibition: at the top concentration
# How it was run: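 Concentration-response counterscreen run identically to the APE1 assay: 15 min room-temperature preincubation of 2 nM enzyme with compound, reaction started with 50 nM quenched abasic DNA, progress taken from kinetic fluorescence.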
row,Compound,"activity change, negative = inhibition"
1,CC(N)=NCc1cccc(CN)c1,9.24% (inactive)
2,O=C(O)c1cc(=O)c2ccc(Cl)cc2[nH]1,-8.59% (inactive)
3,CCCn1c(=O)c2[nH]c(-c3ccc(OCC(=O)Nc4ccc(C#N)cc4)cc3)nc2n(CCC)c1=O,-7.71% (inactive)
4,CN(C)CCCCSC(=N)N,9.24% (inactive)
5,Cn1cnc2c(NC3CCCC3)ncnc21,0.562% (inactive)
6,NC(CCC(=O)NCS(=O)(=O)O)C(=O)O (configuration not stated),1.29% (inactive)
7,O=C(OCCN1CCCCC1)c1c[nH]c2ccccc12,-7.79% (inactive)

# Test system: not listed separately
# Test: qHTS for differential inhibitors of proliferation of Plasmodium falciparum line 7G8 (AID 1815);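 note: parasite growth measured after three days of incubation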; note: potency is the fitted concentration of half-maximal effect;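 for activity change, negative = inhibition: plate controls were vehicle wells for no effect and reference inhibitor wells for full effect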
# Settings: Plasmodium falciparum 7G8 proliferation inhibition; series mostly up to 28.7 µM; activity change, negative = inhibition: at the top concentration
Compound,"activity change, negative = inhibition",Potency
CC(N)=NCc1cccc(CN)c1,-4.89% (inactive),–
NCCCCCCNS(=O)(=O)c1cccc2c(Cl)cccc12,–,11.2 µM (active)
CCCn1c(=O)c2[nH]c(-c3ccc(OCC(=O)Nc4ccc(C#N)cc4)cc3)nc2n(CCC)c1=O,-16.9% (inactive),–
CN(C)CCCCSC(=N)N,-10.9% (inactive),–
Cn1cnc2c(NC3CCCC3)ncnc21,-13.4% (inactive),–
NC(CCC(=O)NCS(=O)(=O)O)C(=O)O (configuration not stated),-11.5% (inactive),–

# Test system: not listed separately
# Test: qHTS for differential inhibitors of proliferation of Plasmodium falciparum line GB4 (AID 1816);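 note: parasite growth measured after 72 h incubation; 0% = vehicle DMSO and -100% = reference inhibitor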
# Settings: Potency: Plasmodium falciparum GB4 proliferation inhibition; series mostly up to 28.7 µM; activity change, negative = inhibition: at the top concentration
row,Compound,"activity change, negative = inhibition"
1,O=C(O)c1cc(=O)c2ccc(Cl)cc2[nH]1,-17.2% (inactive)
2,CCCn1c(=O)c2[nH]c(-c3ccc(OCC(=O)Nc4ccc(C#N)cc4)cc3)nc2n(CCC)c1=O,-10.4% (inactive)
